# Experimental data: PubChem BioAssay (EPA / NIEHS)
# Records with an inconclusive call do not appear. Activity calls are given as the source filed them. How the source made its calls: active means hit-call score of the fitted dose curve at least 0.9, where 1 is the maximum; inconclusive means response in the unintended direction; inactive means score below 0.9.
# Key:
# [1] = target: Cellular tumor antigen p53 (Homo sapiens) (UniProt P04637); experiment: TOX21_p53_BLA_p2_ratio: Tox21 HCT-116 p53 Agonism Beta-lactamase Assay, Ratio, Phase 2 (AID 2283592)
# Cellular tumor antigen p53 (Homo sapiens), sequence (P04637 whole entry, looked up): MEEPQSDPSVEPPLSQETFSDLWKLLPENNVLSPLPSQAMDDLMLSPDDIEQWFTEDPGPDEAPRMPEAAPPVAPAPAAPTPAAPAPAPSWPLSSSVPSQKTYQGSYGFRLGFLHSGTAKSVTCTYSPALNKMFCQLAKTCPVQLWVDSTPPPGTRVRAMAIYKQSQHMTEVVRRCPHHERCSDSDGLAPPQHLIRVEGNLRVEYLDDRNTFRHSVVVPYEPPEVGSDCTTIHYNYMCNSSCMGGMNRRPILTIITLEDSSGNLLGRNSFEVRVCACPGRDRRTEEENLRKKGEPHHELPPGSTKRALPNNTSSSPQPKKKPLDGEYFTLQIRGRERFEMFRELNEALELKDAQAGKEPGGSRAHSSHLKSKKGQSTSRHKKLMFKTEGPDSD
# Method in brief: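 An inducible beta-lactamase reporter in HCT116 cells signals p53 pathway activation. After 16 h chemical exposure at 37C, cells load CCF4-AM substrate for 2 h at room temperature; activity is the cleaved/uncleaved emission ratio relative to DMSO.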
# [2] = TOX21_p53_BLA_p3_viability: Viability Assessment in the Tox21 HCT-116 p53 Agonism Beta-lactamase Assay, Phase 3 (AID 2283593);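 further: cells exposed to compound for 16 h before reading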
# Method in brief: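 HCT-116 cells (4000/well) rested 5 h at 37C, then got DMSO compounds by pin tool (217-fold dilution) for 16 h at 37C, 5% CO2. After the bla read, CellTiter-Glo was added and luminescence read at 30 min, room temperature.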
# [3] = target: Cellular tumor antigen p53 (Homo sapiens) (UniProt P04637); experiment: TOX21_p53_BLA_p3_ratio: Tox21 HCT-116 p53 Agonism Beta-lactamase Assay, Ratio, Phase 3 (AID 2283596)
# Method in brief: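 HCT116 p53-bla cells (4000/well) given compound in DMSO (217-fold dilution) after 5 h, incubated 16 h at 37C. CCF4-AM substrate 2 h at room temperature; 460/530 nm emission ratio, gain fitted against DMSO.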
# [4] = TOX21_p53_BLA_p4_viability: Viability Assessment in the Tox21 HCT-116 p53 Agonism Beta-lactamase Assay, Phase 4 (AID 2283597);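 further: hits lower the luminescence signal meaning cytotoxicity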
# Method in brief: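 Compound exposure of HCT116 cells lasts 16 h at 37C, 5% CO2, with DMSO stocks diluted 217-fold. Cellular ATP is then quantified by CellTiter-Glo luminescence after 30 min at room temperature.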
# [5] = target: Cellular tumor antigen p53 (Homo sapiens) (UniProt P04637); experiment: TOX21_p53_BLA_p5_ratio: Tox21 HCT-116 p53 Agonism Beta-lactamase Assay, Ratio, Phase 5 (AID 2283599)
# Method in brief: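 HCT-116 cells carrying a p53-inducible beta-lactamase reporter were seeded at 4000 cells/well and dosed after 5 h with compound in DMSO (217-fold dilution). After 16 h at 37C, CCF4-AM substrate was added for 2 h, and the 460/530 nm emission ratio was scored as gain-of-signal versus DMSO.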
# [6] = target: Cellular tumor antigen p53 (Homo sapiens) (UniProt P04637); experiment: TOX21_p53_BLA_p4_ratio: Tox21 HCT-116 p53 Agonism Beta-lactamase Assay, Ratio, Phase 4 (AID 2283601)
# Method in brief: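 HCT116 cells carrying an inducible beta-lactamase reporter were plated at 4000 cells/well, rested 5 h, then exposed to compounds in DMSO (217-fold dilution) for 16 h at 37C. CCF4-AM substrate was loaded 2 h at room temperature; 460/530 nm emission ratio scored gain-of-signal versus DMSO.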
# [7] = TOX21_p53_BLA_p5_viability: Viability Assessment in the Tox21 HCT-116 p53 Agonism Beta-lactamase Assay, Phase 5 (AID 2283600)
# Method in brief: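 Counter-readout for cytotoxicity: ATP-dependent luminescence from CellTiter-Glo, read in the beta-lactamase wells after 30 min at RT, following a 16 h compound exposure at 37C.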
SMILES,outcome [1],outcome [2],outcome [3],outcome [4],outcome [5],outcome [6],AC50 [1],AC50 [3],AC50 [5],AC50 [6],outcome [7],AC50 [2]
COc1ccccc1C=CC=O,inactive,inactive,inactive,inactive,inactive,inactive,–,–,–,–,–,–
CCCc1c2oc(C(=O)O)cc(=O)c2cc2c(=O)cc(C(=O)O)n(CC)c12,inactive,inactive,inactive,inactive,inactive,inactive,–,–,–,–,–,–
CC(C)NCC(O)c1ccc2ccccc2c1 (stereo unspecified),inactive,inactive,inactive,inactive,inactive,inactive,–,–,–,–,–,–
Nc1ccn(C2CO[C@H](CO)O2)c(=O)n1 (stereo partly specified),–,inactive,–,inactive,–,–,0.0586 nM (active),0.0596 nM (active),0.329 nM (active),0.0816 nM (active),–,–
CC(C)COC(=O)c1ccc(O)cc1,inactive,inactive,inactive,inactive,inactive,inactive,–,–,–,–,inactive,–
Cc1c(N)nc(C(CC(N)=O)NCC(N)C(N)=O)nc1C(=O)NC(C(=O)NC(C)C(O)C(C)C(=O)NC(C(=O)NCCc1nc(-c2nc(C(=O)NCCCN[C@@H](C)c3ccccc3)cs2)cs1)C(C)O)C(O[C@@H]1O[C@@H](CO)[C@@H](O)[C@H](O)[C@@H]1O[C@H]1O[C@H](CO)[C@@H](O)[C@H](OC(N)=O)[C@@H]1O)c1cnc[nH]1 (stereo partly specified),–,inactive,–,inactive,–,–,286 nM (active),301 nM (active),430 nM (active),193 nM (active),inactive,–
C=C(C)C(=O)OCC(C)(C)COC(=O)C(=C)C,inactive,inactive,inactive,inactive,inactive,inactive,–,–,–,–,–,–
O=C(O)CCCc1ccccc1,inactive,–,inactive,inactive,inactive,inactive,–,–,–,–,–,36200 nM (active)
CCCCCCCCCCCCCCC[C@H](O)[C@@H](N)CO,inactive,inactive,inactive,inactive,inactive,inactive,–,–,–,–,–,–
